# Data from PubChem BioAssay (NCI).
# Compounds without any hit were thinned out: in the full panel of roughly 83,000, 20% have a hit.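 A percent growth of 40 corresponds to 60% growth inhibition; 0 means no net growth; -100 means all cells died. Active threshold: below 10.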 Values without a mark were called inactive. Calls of active or inactive are those of the source.
# Experiments:
# Test in all cases: NCI-60 one-dose screen, 48 h (100 = growth as untreated, 0 = no growth, -100 = all killed)
# Conditions in all cases: 10 µM
# [1] = system: DU-145 prostate
# [2] = system: K-562 leukemia
# [3] = system: MALME-3M melanoma
# [4] = system: MDA-MB-231 breast
# [5] = system: RXF 393 renal
# [6] = system: SF-268 CNS
# [7] = system: SF-295 CNS
# [8] = system: SF-539 CNS
# [9] = system: M14 melanoma
# [10] = system: UACC-257 melanoma
SMILES,growth [1],growth [2],growth [3],growth [4],growth [5],growth [6],growth [7],growth [8],growth [9],growth [10]
O=C(O)/C=C/C(=O)NCc1ccccc1,121%,108%,99%,125%,104%,110%,98.1%,95.7%,103%,
CCOC(=O)/C(=C/c1ccc(OC)cc1)N(CC)CC,102%,102%,108%,107%,107%,100%,101%,108%,107%,103%
O=C(O)CCC(NC(=O)OCc1ccccc1)C(=O)O (configuration not stated),98.7%,96.6%,96.9%,97%,109%,100%,102%,111%,103%,
Cc1cc(C(O)(c2ccc(Nc3ccccc3)cc2)c2ccc(Nc3ccc(S(=O)(=O)O)cc3)cc2)ccc1N (configuration not stated),11.7%,8.74% (active),-47.6% (active),-51.5% (active),-61.8% (active),14.8%,5.34% (active),-63.9% (active),-42.6% (active),
COc1cc(C(N)=O)cc(OC)c1OC,112%,112%,110%,105%,119%,101%,100%,98.9%,107%,102%
COc1ccc(/C=C/c2cccc[n+]2C)cc1,111%,100%,94.6%,111%,101%,97.2%,99.1%,103%,103%,
OCc1cccc2ccccc12,108%,99.3%,132%,112%,146%,107%,117%,95.7%,110%,109%
O=[N+]([O-])c1ccc(CO)cc1,115%,93.7%,99.3%,95.2%,97.9%,107%,94.4%,97.9%,103%,
O=C1OC(c2ccc(F)cc2)CC1CN1CCOCC1 (configuration not stated),106%,113%,95.6%,105%,111%,104%,89.9%,96.9%,104%,
CC(C)=CC(=O)OC(=O)C=C(C)C,101%,99.1%,101%,99.6%,102%,103%,111%,105%,107%,
CC(=O)OCC1OC(OC2=C(CC=C(C)C)C(=O)c3ccccc3C2=O)C(OC(C)=O)C(OC(C)=O)C1OC(C)=O (configuration not stated),57.1%,-47.4% (active),-36.2% (active),6.41% (active),61.1%,22.7%,63.4%,,46.8%,20.6%
CC(=O)OCC1CCCO1 (configuration not stated),109%,94.5%,99.2%,103%,103%,107%,101%,114%,110%,
O=C(OCC(O)C1OC(c2ccccc2)OC(COC(=O)c2ccccc2)C1O)c1ccccc1 (configuration not stated),118%,101%,105%,107%,96.3%,110%,77.3%,103%,110%,
O=C(Cc1ccc(OCc2ccccc2)cc1)NCc1ccc2c(c1)OCO2,84.6%,27.6%,46.6%,82.8%,105%,68.9%,-16.6% (active),93.7%,61.9%,
COc1cc(/C=C/C(=O)c2ccccc2)cc(OC)c1OC,62.5%,11.4%,76.8%,79.1%,73.2%,57.9%,-24.7% (active),80.8%,74.6%,
N#CC(=Nc1cccc(F)c1)C1=C(O)c2ccccc2C1=O,105%,84.4%,87.1%,84.5%,88.9%,96.5%,82%,95.6%,98.2%,
O=C1OC(=O)C2C1C1(Cl)C(Cl)=C(Cl)C2(Cl)C2C(=O)OC(=O)C21 (configuration not stated),116%,105%,98.2%,122%,100%,105%,105%,98.8%,101%,
CCCCC1C(=O)N(c2ccccc2)N(c2ccccc2)C1=O,113%,99.1%,97.1%,103%,116%,107%,110%,,98.9%,105%
CCN(CC)CCCC(C)Nc1ccnc(/C=C/c2ccc(Cl)cc2)c1 (configuration not stated),49.6%,0.277% (active),-60.6% (active),-28.3% (active),-61.8% (active),9.89% (active),,-69.2% (active),,-77.7% (active)
COCCCNC(=O)c1nnn2c1nc(N)c1cc(Cl)ccc12,105%,34.6%,65.1%,100%,103%,94.1%,91.7%,94%,79.3%,
COc1ccc(/C(C#N)=C2C=C/C(=N/O)c3ccccc3\2)cc1,10.1%,13.2%,51.4%,10.2%,53.9%,18.6%,-38.6% (active),-14.7% (active),7.1% (active),
Nc1ccccc1SC(CC(=O)c1ccccc1)c1c(Cl)cccc1Cl (configuration not stated),23.9%,12.4%,77.1%,86.6%,86.8%,56%,94.2%,101%,93%,
COc1ccc(C(O)c2ccccc2)cc1 (configuration not stated),108%,88.5%,101%,95.5%,111%,93.8%,102%,102%,103%,
CCO/C=C1\SC(=S)N(c2cccc(C)c2)C1=O,111%,99.5%,98.4%,117%,105%,101%,97%,97.8%,119%,
Cc1cc(/C=C/c2ccc3cc(N(C)C)ccc3[n+]2C)c(C)n1-c1ccccc1,-39.2% (active),0.995% (active),-56.9% (active),-18.9% (active),-96.2% (active),-1.17% (active),-33.6% (active),,,-39.5% (active)
OC1OC(COC(c2ccccc2)(c2ccccc2)c2ccccc2)C(O)C(O)C1O (configuration not stated),107%,95.4%,90.6%,91.9%,95.8%,97.7%,96.8%,102%,105%,
O=C(Nc1ccccc1)OCCc1ccccc1,108%,114%,107%,119%,93.3%,111%,80.9%,99%,110%,
O=C(NCCNC(=O)c1ccc(Cl)cc1Cl)c1ccc(Cl)cc1Cl,114%,107%,112%,91.8%,95%,99.1%,82.7%,96.5%,105%,
CC(=O)NCc1cc(C)c(C)cc1C,104%,94.2%,88.7%,110%,103%,95.7%,103%,102%,105%,
